Data on 88 compounds can be found in PubChem BioAssay AID720504 (National Center for Advancing Translational Sciences (NCATS), 2013).

Screen size: about 360,000 compounds; about 10,000 (2.8%) were called active. Roughly 4% stayed inconclusive and do not appear here. Only a selection was taken, and actives are over-represented in it overall. Unmarked numbers belong to inactive results. The call rests on the fitted dose curve; in most records, active means well fitted inhibition curve with a large enough effect; inconclusive means small, poorly fitted or top-dose-only effect; inactive means flat fitted curve, though single readings scatter.
On the % scale 0 is the no-effect control and ±100 the full control effect; potency means the concentration at half of the fitted maximal effect.

The target of the experiment is Serine/threonine-protein kinase PLK1 (Homo sapiens) (UniProt P53350). Description: qHTS for Inhibitors of PLK1-PDB (polo-like kinase 1 - polo-box domain): Primary Screen. Further: nearly all actives have a fitted effect of over 65% in size. On max response, negative = inhibition: series mostly up to about 57 µM. Conditions: Plk1 PBD binding of FITC phosphopeptide, fluorescence polarization.
Chain of Serine/threonine-protein kinase PLK1 (Homo sapiens) (P53350 whole entry, looked up, the tested form may be a part): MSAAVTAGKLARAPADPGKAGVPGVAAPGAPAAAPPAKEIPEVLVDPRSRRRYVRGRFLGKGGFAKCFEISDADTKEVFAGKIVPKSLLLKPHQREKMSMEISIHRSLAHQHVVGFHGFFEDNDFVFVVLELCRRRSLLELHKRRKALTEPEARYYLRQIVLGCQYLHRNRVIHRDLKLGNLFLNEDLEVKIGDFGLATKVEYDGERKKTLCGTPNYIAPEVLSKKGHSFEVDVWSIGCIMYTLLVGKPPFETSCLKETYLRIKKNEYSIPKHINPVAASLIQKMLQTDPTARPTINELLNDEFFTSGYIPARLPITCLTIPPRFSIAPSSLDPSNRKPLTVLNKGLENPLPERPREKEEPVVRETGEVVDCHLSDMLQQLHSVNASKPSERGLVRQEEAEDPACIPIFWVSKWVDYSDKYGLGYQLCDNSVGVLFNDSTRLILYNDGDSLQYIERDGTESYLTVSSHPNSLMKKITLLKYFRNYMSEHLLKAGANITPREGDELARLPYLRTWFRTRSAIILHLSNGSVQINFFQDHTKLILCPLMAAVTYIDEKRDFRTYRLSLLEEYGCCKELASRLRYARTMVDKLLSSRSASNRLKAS
Consider `O=C(NC(=S)Nc1ccc(NC(=O)c2cccs2)cc1)c1ccc([N+](=O)[O-])cc1`, for which the max response, negative = inhibition was -4.47%.

As for `O=S(=O)(c1ccc2ccccc2c1)N1CCN(S(=O)(=O)N2CCOCC2)CC1`, the max response, negative = inhibition is -4%. Still for that read-out and setting: the value for `c1ccc2c(c1)nnn2-c1ccncc1` was -7.91%. Consider `C[C@H]1CCC(=O)N([C@H](CSc2ccccc2)Cc2ccccc2)CC1`, for which the max response, negative = inhibition is -3.56%. Take `CC1CCC(NC(=O)CN(C)S(=O)(=O)c2ccc3c(c2)c(=O)n(C)c(=O)n3C)CC1` (stereo not drawn): the Potency was 18.9 µM (active). As to `CCc1ccc2c(c1)NC(=O)C2(C)Cc1ccc(OC(F)(F)F)cc1` (stereo not drawn), the max response, negative = inhibition is -1.5%. `CCOC(=O)Nc1sc(C(=O)N(C)C)c(C)c1C(=O)OCC`: the max response, negative = inhibition is -6.39%.

With `O=C(CSCc1ccc([N+](=O)[O-])cc1)NCCSCc1ccccc1`, the max response, negative = inhibition is -1.81%.

Turning to `Cc1cc(NC(=O)CCC(=O)N(CC(=O)NCC2CCCO2)c2ccccc2C)no1` (stereo not drawn), the max response, negative = inhibition is -1.5%. On the same count and under the same terms, as for `CC(C)CNC(=O)C1(C)CCCN1C(=O)CSc1ccccc1` (stereo not drawn), the figure is -9.29%; as for `COc1ccc(C(C(=O)Nc2c(C)cccc2C)N2CCN(c3ccc(C)cc3)CC2)cc1` (stereo not drawn), -1.1%. `Cc1cc(C)n2c(NCc3ccccc3)c(CC(C)C)nc2n1`: the max response, negative = inhibition is 4.6%.

For the compound `COc1ccc(S(=O)(=O)N2CCCCCC2)cc1C(=O)N(C)Cc1cccc(OC)c1OC`, the max response, negative = inhibition is -7.8%. In the case of `CSc1nc(N(C)NC(=O)c2cccc(C)c2)c2ccccc2n1`, the max response, negative = inhibition is -6.24%. Consider `CSCCC(NS(=O)(=O)c1ccccc1F)C(=O)N1CC=C(c2ccccc2)CC1` (stereo not drawn), for which the max response, negative = inhibition was 0.274%. Consider `CC(=O)Nc1cccc(-c2ccnc3c2CC(C)(C(=O)NCc2ccccc2)O3)c1` (stereo not drawn), for which the max response, negative = inhibition is 0.623%. `N#CCCN(C(=S)Nc1ccc(Cl)c(Cl)c1)C1CCCCC1`: the max response, negative = inhibition was -9.12%.

As for `COCCCNC(=O)Cn1c(=O)n(Cc2ccccc2Cl)c(=O)c2cc(OC)c(OC)cc21`, the Potency is 29.9 µM (active).

In the case of `COC(=O)/C=C\C(=O)Nc1cccc([N+](=O)[O-])c1`, the Potency is 5.97 µM (active). For `CC1(Oc2ccccc2-c2ccno2)CCN(Cc2ccc(-c3ccccc3)o2)C1` (stereo not drawn), the max response, negative = inhibition is -2.77%.

Turning to `COC(=O)c1nc(NC(=O)c2ccc(Cl)cc2)n[nH]1`, the Potency was 26.7 µM (active).

With `COc1ccc2[nH]c3c(C)c4cc[n+](C)cc4c(C)c3c2c1`, the max response, negative = inhibition is -4.23%. As for `CCN(CC(=O)NC1CCS(=O)(=O)C1)c1nc(-c2cccnc2)nc2ccccc12` (stereo not drawn), the max response, negative = inhibition was -6.17%. On to `C=CCn1c(SCc2ccccc2)nc2c1c(=O)[nH]c(=O)n2C`, for which the Potency was 26.7 µM (active). Turning to `COc1cc(Cn2c3ccc(NC(=O)CC(C)c4ccccc4)cc3c(=O)n2C)ccc1F` (stereo not drawn), the max response, negative = inhibition was -6.73%. For the compound `O=C(CCc1nnc(Cc2ccc3c(c2)OCO3)o1)NCCc1ccccc1Cl`, the Potency is 21.2 µM (active).

As to `CC(=O)C1=CCC(c2ccccc2)N(S(=O)(=O)c2ccc(C)cc2)C1` (stereo not drawn), the max response, negative = inhibition is -15.4%. As for `Cn1c(=O)c([N+](=O)[O-])c(Oc2ccccc2)c2ccccc21`, the Potency is 23.8 µM (active).

Regarding `COc1ccc(CC(=O)NCc2nnc(SCC(=O)Nc3ncc(C)s3)n2C)cc1`, the Potency was 13.4 µM (active). With `CN1CCN(CCCCOc2ccccc2-c2ccccc2)CC1`, the max response, negative = inhibition was -11.3%.

Turning to `C=CCC[C@@H](CCCCC)OC(=O)/C=C/[C@@H](O)[C@H](O)C[C@H](O)CC=C`, the max response, negative = inhibition is -3.6%. Same read-out and setting: as for `S=C(NN=Cc1ccccn1)Nc1ccccn1`, the figure is -6.29%; as for `O=C(C=CC(=O)Nc1ccc(F)cc1F)Nc1ccc(F)cc1F`, 0.443%. On the same count and under the same terms, as for `Cc1ccc(S(=O)(=O)N2C[C@@H](C)[C@]3(C2)[C@H](O)[C@H](OC(=O)NCc2ccccc2)C[C@H]2C(=O)N(c4ccccc4)C(=O)[C@H]23)cc1`, the figure is -4.82%; as for `COc1ccc(S(=O)(=O)N(C)C[C@H]2OCc3cnnn3CCCC(=O)N([C@H](C)CO)C[C@H]2C)cc1`, -13.3%. On the same count and under the same terms, as for `Cc1nonc1C(=O)N/N=C/c1ccc(O)cc1`, the figure is -1.21%. Regarding `Cc1cccc(C)c1NC(=O)C1CCCN1C(=O)OC(C)(C)C` (stereo not drawn), the Potency was 23.8 µM (active). With `COc1cccc(OC)c1C(=O)NC(=S)Nc1ccc(N2CCOCC2)c(Cl)c1`, the max response, negative = inhibition was -8.56%.

As for `Cc1cccc(N2C(=O)CC(SC(N)=Nc3ccccc3)C2=O)c1` (stereo not drawn), the Potency is 23.8 µM (active). On to `O=C(Nc1ccccc1)c1nnsc1S(=O)(=O)c1ccc(Cl)cc1`, for which the Potency was 4.74 µM (active). Take `Cc1ccc(-c2nn(-c3ccccc3)cc2C(=O)Nc2cccc(S(=O)(=O)N3CCOCC3)c2)cc1`: the max response, negative = inhibition is -5.73%. On the same count and under the same terms, as for `COc1ccc(-c2nnc(SCC(=O)Nc3cccnc3Cl)n2C)cc1`, the figure is -2.41%. Take `COC(=O)CNC(=O)c1ccccc1[N+](=O)[O-]`: the max response, negative = inhibition is -2.66%.

Take `CCC(C)CN1C(=O)CN(S(C)(=O)=O)CC1(C)C(=O)Nc1ccc2c(c1)OCCO2` (stereo not drawn): the max response, negative = inhibition was -14.3%.

Regarding `COCCOC(=O)c1sc(=S)n(CCOC)c1N`, the Potency is 23.8 µM (active).

As for `Cc1cc(C)n2nc(C(=O)N3CCN(Cc4ccc5c(c4)OCO5)CC3)nc2n1`, the max response, negative = inhibition was -1.06%. Still for that read-out and setting: the value for `CC1(C(=O)NS(=O)(=O)c2cccs2)CCN1C(=O)Cc1ccc(-c2ccccc2)cc1` (stereo not drawn) was -1.09%. For the compound `COc1ccc(CNC(=O)C2CCN(S(C)(=O)=O)CC2)cc1`, the Potency is 21.2 µM (active). Take `CCC(=O)Nc1sc(C(=O)N2CCCCC2)c(C)c1C#N`: the max response, negative = inhibition is 0.524%. `COc1ccc(/C=C2\SC(=S)N(CCC(=O)N3CCOCC3)C2=O)cc1OC`: the max response, negative = inhibition is -7.23%. Still for that read-out and setting: as for `O=C(COC(=O)c1cccc(Cl)c1Cl)NC1CCCCCC1`, the figure is -7.54%. In the case of `N#CC1(Nc2ccc3c4c(cccc24)CC3)CCCCC1`, the max response, negative = inhibition was -12.6%.

In the case of `CCOC(=O)c1c(NC(=S)SC)sc(C(=O)N2CCc3ccccc3C2)c1C`, the max response, negative = inhibition was -5.18%. Still for that read-out and setting: as for `Cc1ccccc1CSc1nnc(-c2ccccc2)c(=O)[nH]1`, the figure is -22.2%.

Take `COCCCN1C(=O)C(=O)/C(=C(/O)c2ccc3c(c2)CC(C)O3)C1c1cccnc1` (stereo not drawn): the max response, negative = inhibition is -4.58%. In the case of `CCc1nc2c(OCC(=O)C(C)(C)C)cccn2c1N(C)C(=O)c1ccccc1F`, the max response, negative = inhibition is -11%. With `CCOc1ccc(CCN2C(=O)C(=O)N([C@@H](Cc3ccc(O)cc3)CN3CCC[C@H]3CN3C(=O)C(=O)NC[C@@H]3CC(C)C)C[C@@H]2Cc2ccccc2)cc1`, the max response, negative = inhibition is -15%. Same read-out and setting: as for `CCC(=O)Nc1ccc(Nc2nc(Cl)nc(Nc3ccc(NC(=O)CC)cc3)n2)cc1`, the figure is -16.7%; as for `Cc1cccc(CNC(=O)c2sc(=O)n(Cc3ccccc3C)c2C)c1`, -6.16%. In the case of `CCN(CC)CCN(C(=O)c1ccc2c(c1)CCCC2)c1nc2c(OC)cccc2s1`, the max response, negative = inhibition is -2.72%. The same measure, in the same setting: the value for `CC1CN(C(=O)c2cccc(NS(=O)(=O)c3ccc(Br)cc3)c2)CC(C)O1` (stereo not drawn) was -2.62%; that for `CC(=O)Nc1ccc(S(=O)(=O)Oc2ccc(Br)cc2C(=S)N2CCOCC2)cc1` was -17.8%.

As for `COCCNC(=O)C1CCCN(Cc2ccccc2Cl)CC1` (stereo not drawn), the max response, negative = inhibition is -4.77%. Regarding `COC(=O)c1c(C)c(C)nc(N)c1C#N`, the max response, negative = inhibition is -3.28%. As for `O=S1(=O)CC(N2CCC(Cc3ccccc3)CC2)CN1Cc1ccccc1` (stereo not drawn), the max response, negative = inhibition is -4.73%. `O=S(=O)(NC1CC1)c1ccc(Cl)cc1`: the max response, negative = inhibition is -11.6%. Still for that read-out and setting: the value for `COc1cc(-c2nnc(NC(=O)CS(=O)(=O)c3ccc(Cl)cc3)o2)cc(OC)c1OC` was -18.2%; that for `CN(Cc1ccc(C(F)(F)F)cc1)C(=O)[C@H]1O[C@@H](n2cnc3c(N)ncnc32)[C@H](O)[C@@H]1O` was -3.67%; that for `CCc1cccc(C)c1NC(=O)COC(=O)CNC(=O)c1cccs1` was -0.37%. Same read-out and setting: the value for `CN1CCN(c2nc3c(c(=O)[nH]c(=O)n3C)n2Cc2cccc3ccccc23)CC1` was -17.6%. On the same count and under the same terms, as for `CC1CCC(NS(=O)(=O)c2ccc3c(c2)n(C)c(=O)c(=O)n3C)CC1` (stereo not drawn), the figure is -1.85%.

Take `COc1ccc(C(=O)C(OP(=O)(OC)OC)c2ccccc2OC)cc1` (stereo not drawn): the max response, negative = inhibition is -7.71%. Still for that read-out and setting: as for `COc1ccc(-c2nc(SCC(=O)N3CCCC3)n[nH]2)cc1`, the figure is -1.92%; as for `COc1cc(C(=O)CCc2ccc3c(c2)OCO3)cc(OC)c1OC`, -9.68%.

As to `CN1C(=O)/C(=N/OC(=O)c2ccccc2Br)c2ccccc21`, the Potency was 23.8 µM (active). With `COc1ccc2c(c1)CCCO[C@]21O[C@H](CCO)C[C@H](O)[C@H]1O`, the max response, negative = inhibition was -7.9%.

`COc1ccc(-c2cc(C(=O)NC(C(=O)O)C(C)C)c(C)o2)cc1OC` (stereo not drawn): the max response, negative = inhibition is -8.55%. Same read-out and setting: the value for `CCOC(=O)CSc1ncc(-c2cccc(Cl)c2)cn1` was -7.44%; that for `CCCn1c(C)cc(C(=O)COC(=O)c2c(C)nn(-c3ccccc3)c2C)c1C` was 0.347%; that for `CC(=O)c1ccc(-c2cnc3c(NC=O)cc(-c4cccc(NS(C)(=O)=O)c4)cn23)cc1` was 2.12%. Regarding `CC(C)=C1SC(N2CCN(c3cccc(C)c3)CC2)=NC1=O`, the max response, negative = inhibition is -13.5%. On to `Cc1nn(C)cc1N1C(=O)c2cccc3c(N)ccc(c23)C1=O`, for which the Potency was 2.38 µM (active).

Regarding `COc1cc(/C=C/C(=O)OCC(=O)NC(=O)NCc2ccccc2)ccc1OCC#N`, the max response, negative = inhibition was -6.76%.

On to `CC(=O)c1c(C)c[nH]c1C`, for which the Potency was 3.36 µM (active).

Take `COc1ccccc1OCCOc1ccc(/C=C2\C(=N)N3N=C(C)SC3=NC2=O)cc1`: the max response, negative = inhibition was -15.8%. With `COC(=O)c1ccc2nc(-c3cccc(Br)c3)c(Cc3ccccc3C(F)(F)F)n2c1`, the max response, negative = inhibition is -0.95%.

`O=C(O)c1ccccc1NC(=S)NC(NC(=O)c1ccccc1[N+](=O)[O-])C(Cl)(Cl)Cl` (stereo not drawn): the Potency was 26.7 µM (active). In the case of `CCC(C(=O)Nc1c(C)cccc1C)n1c(-c2cc(C)cs2)nc2ccccc21` (stereo not drawn), the max response, negative = inhibition is -9.18%.
